Assay outcomes (PubChem BioAssay)
Rows were chosen to be rich in hits. Some 5.2% of all compounds tested hit in one or more screens of this group.
VDR inh – inhibitors of human vitamin D receptor | actives 0.93% (n = 400,000) | Potency, µM, most hits filed as inhibitors | VDR-SRC2-3 peptide fluorescence polarization, 2 h | AID 504847 | P11473
Target sequence (P11473 whole entry, looked up): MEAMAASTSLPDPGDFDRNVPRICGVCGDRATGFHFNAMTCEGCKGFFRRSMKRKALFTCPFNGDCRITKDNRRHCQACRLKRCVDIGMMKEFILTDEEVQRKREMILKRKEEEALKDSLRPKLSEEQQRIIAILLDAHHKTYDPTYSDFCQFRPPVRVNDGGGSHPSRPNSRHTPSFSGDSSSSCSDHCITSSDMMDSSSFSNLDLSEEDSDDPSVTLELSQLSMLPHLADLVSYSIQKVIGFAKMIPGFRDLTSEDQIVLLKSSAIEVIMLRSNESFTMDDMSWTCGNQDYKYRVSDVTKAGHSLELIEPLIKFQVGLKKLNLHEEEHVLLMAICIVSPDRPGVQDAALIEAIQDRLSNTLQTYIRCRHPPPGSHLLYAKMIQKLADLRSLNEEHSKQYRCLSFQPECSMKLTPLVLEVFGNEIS
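Compounds are added to VDR with labelled SRC2-3 coactivator peptide and held 2 h at room temperature. Inhibition of the VDR–peptide interaction is then read as a change in fluorescence polarization.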
PLK1 PBD block – inhibitors of human PLK1 polo-box domain binding | P53350 | AID 720504 | Potency, µM, most hits filed as inhibitors | actives 2.8% (n = 360,000) | Plk1 PBD binding of FITC phosphopeptide, fluorescence polarization; further: series mostly up to about 57 µM; nearly all actives have a fitted effect of over 65% in size
mIDH1 inhibitor – inhibitors of human mutant IDH1 R132H. actives 0.093% (n = 390,000). IDH1-R132H enzyme, NADPH consumption, diaphorase/resazurin fluorescence. Potency, µM (titrated, usually from 76.6 µM), usual class: inhibitors; further: nearly all actives have a fitted effect of over 65% in size
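IDH1-R132H (0.5 ug/mL) preincubated 30 min with compound, then NADPH (0.016 mM) and alpha-KG (2 mM) added; 80 min at RT, pH 7.5. Remaining NADPH coupled via diaphorase/resazurin to fluorescence (540/590 nm); concentration-response curves normalized to no-enzyme control.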
Sfp PPTase inh – Sfp phosphopantetheinyl transferase inhibition; actives 3.5% (n = 310,000); Potency, µM, actives largely listed as inhibitors; Q9F4F7; Biochemical Sfp PPTase activity, qHTS;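 further: the enzyme is Sfp with the accession as filed and its product quenches rhodamine fluorescence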
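Step 1, compound plus 15 nM Sfp-PPTase, 15 min, room temperature. Step 2, add rhodamine-CoA (5 uM) and BHQ-2-YbbR (12.5 uM). Step 3, read 525/598 nm fluorescence at 0 and 30 min.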
TrxR1 inh – inhibitors of rat thioredoxin reductase 1 | O89049 | recombinant rTrxR1, NADPH fluorescence consumption, selenite substrate | Potency, µM (top dose mostly 114 µM), most hits filed as inhibitors | actives 1% (n = 390,000) | AID 588453; further: nearly all actives have a fitted effect of over 65% in size
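Rat TrxR1 (90 nM in the dispensed reagent) was pre-reduced with 400 uM NADPH for 5 min at room temperature, then incubated with compound for 15 min. After 400 uM selenite was added, NADPH fluorescence (Ex 340/Em 450 nm) was followed for 8 min.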
TrxR1 substrate – substrates of rat thioredoxin reductase 1 | O89049 | purified TrxR1 substrate turnover, NADPH consumption readout | Potency, µM (highest dose often 114 µM) | actives 0.01% (n = 390,000) | AID 588456; further: nearly all actives have a fitted effect of over 50% in size
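Rat TrxR1, dispensed at 90 nM, was prereduced with 400 uM NADPH (final) for 5 min at ~22 deg C, then incubated with compound 15 min before 400 uM selenite. A first-read NADPH fluorescence drop versus no-compound background flagged substrates.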
VDR confirm – confirmation of human vitamin D receptor inhibitors; shares compounds with VDR inh; VDR-coactivator inhibition assay, qHTS confirmation; Potency, µM, hits mostly inhibitors; actives 89% (n = 840)
VDR FP fluor – VDR (human) coactivator binding inhibition, fluorescein polarization; shares compounds with VDR inh; VDR-coactivator binding, fluorescein fluorescence polarization; Potency, µM (highest dose often 57.1 µM), usual class: inhibitors; actives 48% (n = 840)
VDR bla reporter – VDR (human) inhibition, cell-based beta-lactamase validation; Potency, µM (series often up to 46.1 µM), actives largely listed as inhibitors; VDR beta-lactamase reporter cells, FRET ratio; cells co-treated with VDR agonist LG190178; actives 23% (n = 840); shares compounds with VDR inh; AID 602202
VDR cytotox – cytotoxic in counter-screen for VDR inhibitors; actives 18% (n = 840); cytotoxicity counter-screen, cell viability, qHTS; shares compounds with VDR inh; Potency, µM (top dose mostly 48.3 µM), most hits filed as cytotoxic; further: nearly all actives have a fitted effect of over 75% in size
Numbers stand for hits; [ ] = remark or other dose. The call rests on the fitted dose curve; in most records, active means well fitted curve in the direction sought with a large enough effect; inconclusive means small, poorly fitted or top-dose-only effect, or another doubt; inactive means no such curve, though single readings can be large; an effect the other way counts as inactive or inconclusive.

What do the screens show for `CC1CCc2c(sc(NC(=O)CCC(=O)O)c2C(=O)NC2CC2)C1` (stereo not drawn)?
VDR inh: 56.2µM; PLK1 PBD block: 5.32µM; mIDH1 inhibitor: inactive; Sfp PPTase inh: 8.91µM; TrxR1 inh: inactive; TrxR1 substrate: inactive; VDR confirm: 26.7; VDR FP fluor: 28.2µM; VDR bla reporter: inactive; VDR cytotox: inactive

How did Cc1ccc(C(C)NC(=O)Cc2cccs2)cc1C (stereo not drawn) do in these assays?
VDR inh: inactive; PLK1 PBD block: inactive; mIDH1 inhibitor: inactive; Sfp PPTase inh: inactive; TrxR1 inh: inactive; TrxR1 substrate: inactive

Results for CCOC(=O)c1ccc(CN(Cc2ccccc2)S(=O)(=O)c2ccc(C)cc2)cc1 ?
VDR inh: inactive; mIDH1 inhibitor: inactive; TrxR1 inh: inactive; TrxR1 substrate: inactive

What do the screens show for `O=C(/C=C/c1ccc(Br)cc1)c1ccco1`?
VDR inh: 45µM; PLK1 PBD block: inactive; mIDH1 inhibitor: inactive; Sfp PPTase inh: inactive; TrxR1 inh: inactive; TrxR1 substrate: inactive; VDR confirm: 24; VDR FP fluor: inconclusive; VDR bla reporter: inactive; VDR cytotox: inactive

Results for c1ccc2c(c1)CCC[C@H]2Nc1nc2ccccc2[nH]1 ?
VDR inh: inactive; TrxR1 inh: inactive; TrxR1 substrate: inactive

What do the screens show for `C=CCOc1c(Br)cc(/C=C2/C(=O)ON=C2C)cc1OC`?
VDR inh: 44.7µM; PLK1 PBD block: 4.74µM; mIDH1 inhibitor: inactive; Sfp PPTase inh: inconclusive; TrxR1 inh: inconclusive; TrxR1 substrate: inactive; VDR confirm: 9.47; VDR FP fluor: inconclusive; VDR bla reporter: inactive; VDR cytotox: inactive

Results for CCOC(=O)/C(=C\c1cccc(O)c1)c1nc2sc(C)c(C)c2c(=O)[nH]1 ?
VDR inh: 44.7µM; PLK1 PBD block: 4.74µM; mIDH1 inhibitor: inactive; Sfp PPTase inh: 7.08µM; TrxR1 inh: inconclusive; TrxR1 substrate: inactive[11.4 µM]; VDR confirm: 3.36; VDR FP fluor: inconclusive; VDR bla reporter: 20.6µM; VDR cytotox: inconclusive

What do the screens show for `O=[N+]([O-])c1ccc(NC2CCN(Cc3ccccc3)CC2)c([N+](=O)[O-])c1`?
VDR inh: inactive; PLK1 PBD block: inactive; mIDH1 inhibitor: inactive; Sfp PPTase inh: inactive; TrxR1 inh: inactive; TrxR1 substrate: inactive

What do the screens show for `CC(=O)c1ccc(N=C2C(=O)Nc3ccccc32)cc1`?
VDR inh: 4µM; PLK1 PBD block: inconclusive; mIDH1 inhibitor: 26µM; Sfp PPTase inh: inactive; TrxR1 inh: inactive; TrxR1 substrate: inactive; VDR confirm: 3.4; VDR FP fluor: 3.5µM; VDR bla reporter: inactive; VDR cytotox: inactive

What do the screens show for `Cc1ccc2c(c1)C(=O)C(=O)N2Cc1ccc(C(F)(F)F)cc1`?
VDR inh: 25µM; PLK1 PBD block: inconclusive; mIDH1 inhibitor: inactive; TrxR1 inh: inactive; TrxR1 substrate: inconclusive; VDR confirm: 17; VDR FP fluor: 10µM; VDR bla reporter: inactive; VDR cytotox: inconclusive

Results for NS(=O)(=O)c1ccc(CCNC(=O)CCc2nc3sc4c(c3c(=O)[nH]2)CCCC4)cc1 ?
VDR inh: inactive; PLK1 PBD block: inactive; mIDH1 inhibitor: inactive; TrxR1 inh: inactive; TrxR1 substrate: inactive

What do the screens show for `CCN(CC)C(=O)/C(=C/c1cccc([N+](=O)[O-])c1)NC(=O)c1ccco1`?
VDR inh: inactive; PLK1 PBD block: inactive; mIDH1 inhibitor: inactive; Sfp PPTase inh: inactive; TrxR1 inh: inactive; TrxR1 substrate: inactive

Results for FC(F)(F)c1cccc(Sc2nc(-c3ccccc3)nnc2C(F)(F)F)c1 ?
VDR inh: 32µM; PLK1 PBD block: inactive; mIDH1 inhibitor: inactive; Sfp PPTase inh: inactive; TrxR1 inh: inactive; TrxR1 substrate: inactive; VDR confirm: 15; VDR FP fluor: inconclusive; VDR bla reporter: inconclusive; VDR cytotox: inconclusive

Results for COc1ccc(-n2ncc3c2CC(C)(C)CC3NC(=O)c2cnc(C)cn2)cc1 (stereo not drawn) ?
VDR inh: inactive; PLK1 PBD block: inactive; mIDH1 inhibitor: inactive; Sfp PPTase inh: inactive; TrxR1 inh: inactive; TrxR1 substrate: inactive

What do the screens show for `CCOC(=O)c1sc(NC(=O)c2ccncc2)c(C#N)c1C`?
VDR inh: 45µM; PLK1 PBD block: 3.8µM; mIDH1 inhibitor: inactive; Sfp PPTase inh: inconclusive; TrxR1 inh: inconclusive; TrxR1 substrate: inactive; VDR confirm: 3.8; VDR FP fluor: inconclusive; VDR bla reporter: inactive; VDR cytotox: inconclusive

Results for CC1=C(/C=C/C(C)=C/C=C/C(C)=C/C=C/C=C(C)/C=C/C=C(C)/C=C/C(=O)[C@]2(C)CC(O)CC2(C)C)C(C)(C)CC(O)C1 (stereo partly drawn) ?
VDR inh: inactive; Sfp PPTase inh: inactive

How did COC(=O)c1ccc(C(=O)N(Cc2ccccc2)c2ccccc2)cc1 do in these assays?
VDR inh: inactive; PLK1 PBD block: inactive; mIDH1 inhibitor: inactive; Sfp PPTase inh: inactive; TrxR1 inh: inactive; TrxR1 substrate: inactive

How did CCCOc1ccc(Cl)cc1/C=C1/C(=O)ON=C1C do in these assays?
VDR inh: 25.1µM; PLK1 PBD block: 2.38µM; mIDH1 inhibitor: inactive; Sfp PPTase inh: inconclusive; TrxR1 inh: inconclusive; TrxR1 substrate: inactive; VDR confirm: 10.6; VDR FP fluor: 3.55µM; VDR bla reporter: inactive; VDR cytotox: inconclusive

Results for NC(=O)c1ccc(N=C2C(=O)Nc3ccc([N+](=O)[O-])cc32)cc1 ?
VDR inh: inconclusive; PLK1 PBD block: inconclusive; mIDH1 inhibitor: inactive; Sfp PPTase inh: inactive; TrxR1 inh: inconclusive; TrxR1 substrate: inconclusive; VDR confirm: 0.63; VDR FP fluor: 0.71µM; VDR bla reporter: inactive; VDR cytotox: inactive

Results for N#CC1=C(N)NC(SCC(=O)c2ccc(Br)cc2)=C(C#N)C12CCCCC2 ?
VDR inh: inactive; PLK1 PBD block: inactive; mIDH1 inhibitor: inactive; Sfp PPTase inh: inactive; TrxR1 inh: inconclusive; TrxR1 substrate: inactive

Results for Cc1cc(C)n2nc(SCc3ncc(-c4ccccc4)o3)nc2n1 ?
VDR inh: inactive; PLK1 PBD block: inactive; mIDH1 inhibitor: inactive; Sfp PPTase inh: inactive; TrxR1 inh: inconclusive; TrxR1 substrate: inactive

What do the screens show for `N#Cc1c(-c2ccc(Cl)cc2)cc(-c2ccccc2)nc1SCC(=O)O`?
VDR inh: inconclusive; PLK1 PBD block: inconclusive; mIDH1 inhibitor: inactive; Sfp PPTase inh: inactive; TrxR1 inh: inactive; TrxR1 substrate: inactive
